# Data taken from the supplement of paper PMC8728848.
# Only a selection was taken, and the strongest signals are over-represented in it overall.
# B1: CML1 (Coprinopsis cinerea) (protein)
# chain: MAIFHTGSELFIITRGPGKLTLLTWGGLNNLRSVIGAIPTENTGVTKWAVSFSHNYTRFSFIWEGQGEACYQIGNGLTRSPVGRSWSSSSTIHWGSSTVITEDVTSVVPGAVNRDKVTTAYALPDNL
# Tests used:
# Test in all cases: glycan array binding signal (z-score within array); higher = stronger binding
# Details in all cases: glycan notation: IUPAC condensed, linker removed
# [1] = molecular target: Fuc(a1-2)Gal(b1-3)GlcNAc
# In short: (§1)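 Glycan array binding is given as a within-array Z-score, which can be read as non-binding when negative. The arrays, 3228 of them, came from the Consortium for Functional Glycomics database and were retained only where the protein sequence was available. Z-scores were averaged across arrays of the same protein sequence at different concentrations or buffers and across linkers.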
# [2] = molecular target: Fuc(a1-2)Gal(b1-3)GlcNAc(b1-2)Man(a1-3)[Fuc(a1-2)Gal(b1-3)GlcNAc(b1-2)Man(a1-6)]Man(b1-4)GlcNAc(b1-4)[Fuc(a1-6)]GlcNAc
# In short: as §1
# [3] = molecular target: Fuc(a1-2)Gal(b1-3)GlcNAc(b1-3)Gal(b1-4)Glc
# In short: as §1
# [4] = molecular target: Fuc(a1-2)Gal(b1-3)GlcNAc(b1-3)GalNAc
# In short: as §1
# [5] = molecular target: Fuc(a1-2)Gal(b1-3)GlcNAc6S
# In short: as §1
# [6] = molecular target: Fuc(a1-2)Gal(b1-4)Glc
# In short: as §1
# [7] = molecular target: Fuc(a1-2)Gal(b1-4)Glc6S
# In short: as §1
# [8] = molecular target: Fuc(a1-2)Gal(b1-4)GlcNAc(b1-3)Gal(b1-4)GlcNAc
# In short: as §1
# [9] = molecular target: Fuc(a1-2)Gal3S(b1-4)GlcNAc
# In short: as §1
# [10] = molecular target: Fuc(a1-2)Gal6S(b1-3)GlcNAc6S
# In short: as §1
# [11] = molecular target: Fuc(a1-2)[Gal(a1-3)]Gal(b1-3)GlcNAc
# In short: as §1
# [12] = molecular target: Fuc(a1-2)[Gal(a1-3)]Gal(b1-3)GlcNAc(b1-2)Man(a1-3)[Fuc(a1-2)[Gal(a1-3)]Gal(b1-3)GlcNAc(b1-2)Man(a1-6)]Man(b1-4)GlcNAc(b1-4)[Fuc(a1-6)]GlcNAc
# In short: as §1
# [13] = molecular target: Fuc(a1-2)[Gal(a1-3)]Gal(b1-4)GlcNAc(b1-2)Man
# In short: as §1
# [14] = molecular target: Fuc(a1-2)[Gal(a1-3)]Gal(b1-4)GlcNAc(b1-2)Man(a1-3)[Fuc(a1-2)[Gal(a1-3)]Gal(b1-4)GlcNAc(b1-2)Man(a1-6)]Man(b1-4)GlcNAc(b1-4)GlcNAc
# In short: as §1
# [15] = molecular target: Fuc(a1-2)[Gal(a1-4)]Gal(b1-4)GlcNAc
# In short: as §1
# [16] = molecular target: Fuc(a1-2)[GalNAc(a1-3)]Gal(b1-4)GlcNAc(b1-2)Man
# In short: as §1
# [17] = molecular target: Fuc(a1-2)[GalNAc(b1-3)]Gal
# In short: as §1
# [18] = molecular target: Gal(a1-3)Gal(b1-4)[Fuc(a1-3)]GlcNAc
# In short: as §1
# [19] = molecular target: Gal(a1-4)Gal(b1-4)Glc
# In short: as §1
# [20] = molecular target: Gal(b1-3)Gal(b1-4)GlcNAc
# In short: as §1
# [21] = molecular target: Gal(b1-3)GlcNAc(b1-3)Gal(b1-4)GlcNAc
# In short: as §1
# [22] = molecular target: Gal(b1-3)[Neu5Ac(a2-6)]GalNAc
# In short: as §1
# [23] = molecular target: Gal(b1-4)GlcNAc(b1-2)Man(a1-3)[Gal(b1-4)GlcNAc(b1-2)Man(a1-6)][Gal(b1-4)GlcNAc(b1-4)]Man(b1-4)GlcNAc(b1-4)[Fuc(a1-6)]GlcNAc
# In short: as §1
# [24] = molecular target: Gal(b1-4)GlcNAc(b1-2)Man(a1-3)[GlcNAc(b1-2)Man(a1-6)]Man(b1-4)GlcNAc(b1-4)GlcNAc
# In short: as §1
# [25] = molecular target: Gal(b1-4)GlcNAc(b1-3)Gal(b1-3)GlcNAc
# In short: as §1
# [26] = molecular target: Gal(b1-4)GlcNAc(b1-3)Gal(b1-4)GlcNAc(b1-3)Gal(b1-4)GlcNAc(b1-3)Gal(b1-4)GlcNAc(b1-3)Gal(b1-4)GlcNAc(b1-3)Gal(b1-4)GlcNAc(b1-2)Man(a1-3)[Gal(b1-4)GlcNAc(b1-3)Gal(b1-4)GlcNAc(b1-3)Gal(b1-4)GlcNAc(b1-3)Gal(b1-4)GlcNAc(b1-3)Gal(b1-4)GlcNAc(b1-3)Gal(b1-4)GlcNAc(b1-2)Man(a1-6)]Man(b1-4)GlcNAc(b1-4)GlcNAc
# In short: as §1
# [27] = molecular target: Gal3S(b1-3)[Fuc(a1-4)]GlcNAc
# In short: as §1
# [28] = molecular target: Gal6S(b1-3)GlcNAc6S
# In short: as §1
# [29] = molecular target: GalNAc(b1-3)GalNAc
# In short: as §1
# [30] = molecular target: GlcNAc(b1-3)Gal(b1-4)Glc
# In short: as §1
binder,measurement,setting,value
B1,glycan array binding signal (z-score),[1],5.31
same,glycan array binding signal (z-score),[2],1.34
same,glycan array binding signal (z-score),[3],4.85
same,glycan array binding signal (z-score),[4],3.31
same,glycan array binding signal (z-score),[5],4.12
same,glycan array binding signal (z-score),[6],-0.039
same,glycan array binding signal (z-score),[7],1.38
same,glycan array binding signal (z-score),[8],-0.335
same,glycan array binding signal (z-score),[9],-0.157
same,glycan array binding signal (z-score),[10],3.67
same,glycan array binding signal (z-score),[11],3.51
same,glycan array binding signal (z-score),[12],1.07
same,glycan array binding signal (z-score),[13],-0.329
same,glycan array binding signal (z-score),[14],-0.242
same,glycan array binding signal (z-score),[15],-0.314
same,glycan array binding signal (z-score),[16],-0.348
same,glycan array binding signal (z-score),[17],-0.318
same,glycan array binding signal (z-score),[18],-0.346
same,glycan array binding signal (z-score),[19],-0.322
same,glycan array binding signal (z-score),[20],-0.329
same,glycan array binding signal (z-score),[21],-0.339
same,glycan array binding signal (z-score),[22],-0.338
same,glycan array binding signal (z-score),[23],-0.348
same,glycan array binding signal (z-score),[24],-0.342
same,glycan array binding signal (z-score),[25],-0.326
same,glycan array binding signal (z-score),[26],-0.303
same,glycan array binding signal (z-score),[27],3.48
same,glycan array binding signal (z-score),[28],-0.336
same,glycan array binding signal (z-score),[29],-0.349
same,glycan array binding signal (z-score),[30],-0.323
